Laboratory results published in the supplement of paper PMC10849652.
The full data set covers some 7,900 targets. This sample favours those with a hit. About 0.6% of all pairs of compound and target were hits.

How the values were obtained:
Experiment in all cases: log2 fold change, soluble protein after heating vs DMSO (PISA); higher = thermal stabilisation; K562 cells, 10 uM, 30 min; active = over 0.2 and 3.5 SD of the protein, either way, in both replicates (recomputed)
[1] = compound: CC1=C(C=C(C=C1)NC(=O)C2=CC(=CC=C2)C(C)(C)C#N)NC3=CC4=C(C=C3)N=CN(C4=O)C
Summary of the method: (§1)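 For each measurement, 10 μM compound was applied for 30 min to K562 cells at 2×10^6 cells/mL. Aliquots were heated for 3 min across 48°C-58°C, pooled, and extracted in PBS with 0.5% NP-40 at 4°C; the supernatant after 21,000xg for 90 min was soluble protein. This was quantified by TMTpro 16plex LC-MS/MS with channel sums equalised, and thermal stability was reported relative to control samples from duplicates, on a log2 fold-change scale.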

[2] = compound: CC1=C(C=C(C=C1)NC(=O)C2=CC(=CC=C2)N(C)C)NC(=O)C3=CC=C(C=C3)O
Summary of the method: as §1

[3] = compound: CC1=CC=C(C=C1)SC2=C3C=C(SC3=CN=C2)C(=O)N
Summary of the method: as §1

[4] = compound: CC1=NC(=CC=C1)C2=C(N=C(N2)C(C)(C)C)C3=CC4=NC=CN=C4C=C3
Summary of the method: as §1

Nexturastat A = compound: CCCCN(Cc1ccc(C(=O)NO)cc1)C(=O)Nc1ccccc1 [Nexturastat A]
Summary of the method: as §1

vemurafenib = compound: CCCS(=O)(=O)Nc1ccc(F)c(C(=O)c2c[nH]c3ncc(-c4ccc(Cl)cc4)cc23)c1F [vemurafenib]
Summary of the method: as §1

[5] = compound: CCCS(=O)(=O)Nc1ccc(F)c(C(=O)c2c[nH]c3ncc(Cl)cc23)c1F
Summary of the method: as §1

[6] = compound: CCCc1cc(C)[nH]c(=O)c1CNC(=O)c1cc(-c2ccnc(N3CCN(C)CC3)c2)cc2c1cnn2C(C)C
Summary of the method: as §1

givinostat = compound: CCN(CC)Cc1ccc2cc(COC(=O)Nc3ccc(C(=O)NO)cc3)ccc2c1 [givinostat]
Summary of the method: as §1

barasertib = compound: CCN(CCCOc1ccc2c(Nc3cc(CC(=O)Nc4cccc(F)c4)[nH]n3)ncnc2c1)CCOP(=O)(O)O [barasertib]
Summary of the method: as §1

[7] = compound: CC[C@@H]1C(=O)N(C)c2cnc(Nc3ccc(C(=O)NC4CCN(C)CC4)cc3OC)nc2N1C1CCCC1
Summary of the method: as §1

volasertib = compound: CC[C@@H]1C(=O)N(C)c2cnc(Nc3ccc(C(=O)N[C@H]4CC[C@H](N5CCN(CC6CC6)CC5)CC4)cc3OC)nc2N1C(C)C [volasertib]
Summary of the method: as §1

epoxomicin = compound: CC[C@H](C)[C@@H](C(=O)N[C@@H]([C@@H](C)O)C(=O)N[C@@H](CC(C)C)C(=O)[C@]1(CO1)C)NC(=O)[C@H]([C@@H](C)CC)N(C)C(=O)C [epoxomicin]
Summary of the method: as §1

[8] = compound: CCn1c(C(=O)N(C2CC2)C2CC2)cc2c3c(ncn3C)c(Nc3cc(C)n(C)n3)nc21
Summary of the method: as §1

[9] = compound: CCn1cc(-c2ccnc3[nH]c(-c4cccc(CN(C)C)c4)cc23)c(-c2ccc(NC(=O)N(C)C)cc2)n1
Summary of the method: as §1

[10] = compound: CN(C)CC(=O)Nc1ccc2[nH]c(=O)c3ccccc3c2c1
Summary of the method: as §1

rosiglitazone = compound: CN(CCOC1=CC=C(C=C1)C[C@H]2C(=O)NC(=O)S2)C3=CC=CC=N3 (racemic) [rosiglitazone]
Summary of the method: as §1

[11] = compound: CN1C2=C(C3=C1C(=O)N(N=C3)CC4=CC(=CC=C4)N)SC(=C2)S(=O)C
Summary of the method: as §1

[12] = compound: CN1CCC(CNc2ccc3ncc(-c4cccc(OC(F)(F)F)c4)n3n2)CC1
Summary of the method: as §1

[13] = compound: CC[C@H](C)N1C=C(C2=C(C=C(C=C21)C3=CN=C(C=C3)N4CCNCC4)C(=O)NCC5=C(C=C(NC5=O)C)C)C
Summary of the method: as §1

Measured: log2 fold change

EXOSC10 (UniProt Q01780)
inactive: [1] -0.537 | [2] 0.061 | [3] -0.07 | [4] -0.123 | vemurafenib -0.221 | [5] -0.18 | [6] -0.168 | givinostat 0.147 | barasertib 0.036 | [7] -0.048 | volasertib 0.087 | epoxomicin -0.098 | [8] -0.098 | [9] -0.222 | [10] -0.169 | rosiglitazone -0.145 | [11] 0.029 | [12] -0.003
active: Nexturastat A 0.762

EID1 (UniProt Q9Y6B2)
Sequence of UniProt Q9Y6B2 (Q9Y6B2 whole entry, looked up): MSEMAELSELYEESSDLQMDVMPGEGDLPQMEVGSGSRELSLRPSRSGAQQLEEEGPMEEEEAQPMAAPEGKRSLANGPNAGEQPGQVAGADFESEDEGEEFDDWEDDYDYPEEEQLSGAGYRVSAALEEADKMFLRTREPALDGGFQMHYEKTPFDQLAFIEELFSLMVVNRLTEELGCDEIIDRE
inactive: [1] -0.047 | [3] 0.019 | Nexturastat A 0.18 | [5] -0.107 | [6] 0.135 | givinostat -0.134 | volasertib 0.053 | [13] 0.172 | [8] 0.05 | [9] -0.104 | [12] -0.317
active: epoxomicin 0.83

EIF2AK3 (UniProt Q9NZJ5)
inactive: [3] 0.036 | [4] -0.043 | Nexturastat A -0.595 | [5] -0.161 | [6] 0.244 | givinostat 0.027 | barasertib 0.151 | [7] 0.322 | volasertib -0.114 | [13] 0.357 | epoxomicin 0.033 | [8] -0.295 | [9] 0.106 | rosiglitazone -0.308 | [11] 0.14 | [12] -0.017

DNAH10 (UniProt Q8IVF4)
inactive: [1] -0.034 | [4] -0.114 | Nexturastat A 0.434 | vemurafenib -0.067 | [6] -0.269 | givinostat 0.307 | barasertib 0.014 | [7] 0.066 | [13] -0.146 | epoxomicin 0.072 | [8] -0.17 | [9] -0.183 | [10] -0.008 | rosiglitazone 0.031 | [11] 0 | [12] 0.006

FADS1 (UniProt F5GYH4)
inactive: [4] -0.254 | vemurafenib -0.052 | barasertib 0.024 | [10] 0.026 | rosiglitazone 0.238

DHRS13 (UniProt Q6UX07)
inactive: [1] -0.106 | [2] 0.027 | [4] -0.055 | vemurafenib -0.062 | [6] 0.084 | givinostat 0.249 | [7] 0.157 | [13] 0.139 | [8] -0.135 | [9] -0.077 | [10] 0.225 | [11] 0.143 | [12] 0.098

DEGS1 (UniProt O15121)
Sequence of UniProt O15121 (O15121 whole entry, looked up): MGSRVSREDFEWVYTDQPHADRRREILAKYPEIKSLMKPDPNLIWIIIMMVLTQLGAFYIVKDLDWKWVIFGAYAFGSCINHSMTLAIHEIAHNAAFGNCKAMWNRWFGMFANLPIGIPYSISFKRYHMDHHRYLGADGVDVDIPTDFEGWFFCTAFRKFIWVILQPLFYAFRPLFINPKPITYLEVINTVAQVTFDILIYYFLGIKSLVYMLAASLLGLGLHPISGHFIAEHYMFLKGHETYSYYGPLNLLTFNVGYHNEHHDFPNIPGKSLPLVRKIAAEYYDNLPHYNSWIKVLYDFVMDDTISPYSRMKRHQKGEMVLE
inactive: [1] -0.088 | [3] 0.003 | Nexturastat A -0.062 | vemurafenib -0.185 | [5] 0.033 | [6] -0.053 | givinostat -0.023 | barasertib -0.018 | [7] 0.061 | volasertib -0.02 | [13] 0.012 | epoxomicin -0.037 | [8] -0.028 | [9] -0.168 | [10] 0.068 | rosiglitazone -0.041 | [11] -0.1 | [12] 0.019

EEF2K (UniProt O00418)
Sequence of UniProt O00418 (O00418 whole entry, looked up): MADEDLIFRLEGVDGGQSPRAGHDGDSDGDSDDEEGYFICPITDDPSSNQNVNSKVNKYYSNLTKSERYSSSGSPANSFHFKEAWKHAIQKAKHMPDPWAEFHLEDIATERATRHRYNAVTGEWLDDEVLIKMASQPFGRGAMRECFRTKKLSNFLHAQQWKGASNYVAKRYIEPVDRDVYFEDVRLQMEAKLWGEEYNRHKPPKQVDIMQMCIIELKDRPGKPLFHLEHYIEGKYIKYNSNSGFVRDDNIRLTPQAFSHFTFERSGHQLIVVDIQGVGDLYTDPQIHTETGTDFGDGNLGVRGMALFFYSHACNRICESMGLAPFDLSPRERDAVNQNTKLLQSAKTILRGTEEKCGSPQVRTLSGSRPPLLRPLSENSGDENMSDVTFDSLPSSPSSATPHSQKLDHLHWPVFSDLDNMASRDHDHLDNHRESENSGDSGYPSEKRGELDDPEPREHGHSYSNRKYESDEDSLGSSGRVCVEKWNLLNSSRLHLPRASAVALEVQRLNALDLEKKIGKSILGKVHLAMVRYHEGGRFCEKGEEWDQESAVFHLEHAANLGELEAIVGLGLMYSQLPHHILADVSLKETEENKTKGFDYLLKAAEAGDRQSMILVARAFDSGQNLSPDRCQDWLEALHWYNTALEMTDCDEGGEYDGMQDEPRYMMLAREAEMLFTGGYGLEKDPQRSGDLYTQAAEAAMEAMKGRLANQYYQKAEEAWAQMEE
inactive: [2] 0.006 | [3] 0.043 | Nexturastat A 0.201 | vemurafenib 0.089 | [5] 0.157 | [6] 0.15 | givinostat -0.041 | [7] -0.046 | volasertib -0.395 | epoxomicin 0.093 | [8] 0.102 | [9] 0.028 | [10] 0.096 | [12] -0.188

DLK1 (UniProt P80370)
Sequence of UniProt P80370 (P80370 whole entry, looked up): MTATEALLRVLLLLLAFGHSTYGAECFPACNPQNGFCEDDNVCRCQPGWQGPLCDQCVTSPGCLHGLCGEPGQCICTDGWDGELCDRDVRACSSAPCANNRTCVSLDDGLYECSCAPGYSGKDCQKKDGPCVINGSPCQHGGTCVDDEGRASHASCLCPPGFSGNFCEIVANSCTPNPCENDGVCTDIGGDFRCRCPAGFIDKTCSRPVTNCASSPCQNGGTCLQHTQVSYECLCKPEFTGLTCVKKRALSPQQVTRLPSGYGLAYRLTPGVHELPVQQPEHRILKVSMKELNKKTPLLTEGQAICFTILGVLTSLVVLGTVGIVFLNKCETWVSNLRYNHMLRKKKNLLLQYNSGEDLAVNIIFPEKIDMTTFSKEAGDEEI
active: [7] 0.43
inactive: [4] -0.033 | Nexturastat A -0.003 | vemurafenib -0.026 | epoxomicin 0.012 | [10] -0.016 | [11] 0.127

DNAJB1 (UniProt M0R128)
inactive: vemurafenib -0.002 | barasertib 0.135 | [10] -0.038 | rosiglitazone 0.223

DDB1 isoform 2 (UniProt Q16531)
Sequence of UniProt Q16531 (Q16531 whole entry, looked up): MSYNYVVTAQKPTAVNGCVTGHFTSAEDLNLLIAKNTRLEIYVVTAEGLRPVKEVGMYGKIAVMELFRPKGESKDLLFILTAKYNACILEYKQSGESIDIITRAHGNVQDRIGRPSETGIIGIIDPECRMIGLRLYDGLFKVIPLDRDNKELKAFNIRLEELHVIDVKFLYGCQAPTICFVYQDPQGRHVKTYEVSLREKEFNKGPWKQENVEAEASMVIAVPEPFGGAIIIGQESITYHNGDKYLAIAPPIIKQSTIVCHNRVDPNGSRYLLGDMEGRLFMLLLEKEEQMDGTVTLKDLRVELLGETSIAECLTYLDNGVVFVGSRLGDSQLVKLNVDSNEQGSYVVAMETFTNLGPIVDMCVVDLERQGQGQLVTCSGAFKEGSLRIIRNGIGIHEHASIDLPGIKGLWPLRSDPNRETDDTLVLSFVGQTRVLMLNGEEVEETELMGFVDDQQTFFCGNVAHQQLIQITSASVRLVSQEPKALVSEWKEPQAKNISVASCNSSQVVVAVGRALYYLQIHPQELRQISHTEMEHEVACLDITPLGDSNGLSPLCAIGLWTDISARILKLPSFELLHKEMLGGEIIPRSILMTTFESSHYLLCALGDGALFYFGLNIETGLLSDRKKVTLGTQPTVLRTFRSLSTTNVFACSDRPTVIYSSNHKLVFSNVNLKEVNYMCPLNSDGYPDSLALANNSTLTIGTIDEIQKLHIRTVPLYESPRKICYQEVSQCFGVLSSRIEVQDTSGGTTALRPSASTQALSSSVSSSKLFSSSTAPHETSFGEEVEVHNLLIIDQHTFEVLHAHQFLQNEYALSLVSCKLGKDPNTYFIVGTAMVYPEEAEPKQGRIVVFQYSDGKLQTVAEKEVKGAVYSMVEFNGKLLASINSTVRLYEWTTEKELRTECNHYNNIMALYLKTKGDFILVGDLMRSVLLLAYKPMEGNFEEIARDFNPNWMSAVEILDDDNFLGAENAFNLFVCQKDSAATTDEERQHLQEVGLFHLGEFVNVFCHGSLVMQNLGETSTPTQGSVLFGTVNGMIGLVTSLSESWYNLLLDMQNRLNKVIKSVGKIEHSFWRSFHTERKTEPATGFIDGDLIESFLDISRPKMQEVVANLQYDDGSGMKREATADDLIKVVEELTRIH
inactive: [1] -0.144 | Nexturastat A -0.061 | barasertib 0.116 | [7] 0.141 | epoxomicin -0.287 | [9] 0.235 | rosiglitazone 0.301 | [12] -0.041

FAM135A (UniProt Q9P2D6)
inactive: [1] -0.178 | vemurafenib -0.042 | givinostat 0.131 | [13] -0.068 | epoxomicin -0.088 | [8] 0.009 | [10] 0.079
active: Nexturastat A 0.5

FAM193B (UniProt Q96PV7)
Sequence of UniProt Q96PV7 (Q96PV7 whole entry, looked up): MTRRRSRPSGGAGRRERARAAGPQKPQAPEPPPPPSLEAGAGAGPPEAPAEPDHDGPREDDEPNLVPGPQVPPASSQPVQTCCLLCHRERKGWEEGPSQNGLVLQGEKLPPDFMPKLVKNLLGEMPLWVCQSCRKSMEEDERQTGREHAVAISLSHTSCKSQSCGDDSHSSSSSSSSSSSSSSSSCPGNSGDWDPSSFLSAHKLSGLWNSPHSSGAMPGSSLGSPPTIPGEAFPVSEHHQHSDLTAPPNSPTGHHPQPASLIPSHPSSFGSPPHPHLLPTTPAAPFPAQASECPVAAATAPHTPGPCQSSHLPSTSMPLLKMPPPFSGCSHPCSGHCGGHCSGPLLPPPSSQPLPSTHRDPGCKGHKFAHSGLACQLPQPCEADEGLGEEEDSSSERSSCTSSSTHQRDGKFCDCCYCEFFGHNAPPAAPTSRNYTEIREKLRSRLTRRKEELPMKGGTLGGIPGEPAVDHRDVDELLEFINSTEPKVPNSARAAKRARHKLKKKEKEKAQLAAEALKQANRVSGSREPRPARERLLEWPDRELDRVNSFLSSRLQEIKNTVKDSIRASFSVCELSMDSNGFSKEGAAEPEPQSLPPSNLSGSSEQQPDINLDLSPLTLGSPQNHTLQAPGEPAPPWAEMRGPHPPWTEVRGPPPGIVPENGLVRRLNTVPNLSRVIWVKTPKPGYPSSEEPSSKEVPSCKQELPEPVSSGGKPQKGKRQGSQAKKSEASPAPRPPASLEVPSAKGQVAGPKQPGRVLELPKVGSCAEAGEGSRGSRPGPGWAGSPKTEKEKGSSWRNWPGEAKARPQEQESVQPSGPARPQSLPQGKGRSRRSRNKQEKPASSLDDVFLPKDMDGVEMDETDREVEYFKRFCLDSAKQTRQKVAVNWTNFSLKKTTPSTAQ
inactive: [1] -0.16 | [3] -0.114 | [4] -0.034 | Nexturastat A 0.054 | vemurafenib -0.114 | [5] 0.005 | barasertib 0.045 | [7] 0.126 | volasertib 0.092 | epoxomicin -0.033 | [10] -0.442 | rosiglitazone 0.027 | [11] 0.247

DOP1A (UniProt Q5JWR5)
inactive: vemurafenib 0.045 | [6] -0.166 | givinostat 0.057 | barasertib -0.047 | epoxomicin 0.069 | [8] -0.067 | [10] 0.121 | rosiglitazone -0.026
active: Nexturastat A 0.47

ERF (UniProt P50548)
Sequence of UniProt P50548 (P50548 whole entry, looked up): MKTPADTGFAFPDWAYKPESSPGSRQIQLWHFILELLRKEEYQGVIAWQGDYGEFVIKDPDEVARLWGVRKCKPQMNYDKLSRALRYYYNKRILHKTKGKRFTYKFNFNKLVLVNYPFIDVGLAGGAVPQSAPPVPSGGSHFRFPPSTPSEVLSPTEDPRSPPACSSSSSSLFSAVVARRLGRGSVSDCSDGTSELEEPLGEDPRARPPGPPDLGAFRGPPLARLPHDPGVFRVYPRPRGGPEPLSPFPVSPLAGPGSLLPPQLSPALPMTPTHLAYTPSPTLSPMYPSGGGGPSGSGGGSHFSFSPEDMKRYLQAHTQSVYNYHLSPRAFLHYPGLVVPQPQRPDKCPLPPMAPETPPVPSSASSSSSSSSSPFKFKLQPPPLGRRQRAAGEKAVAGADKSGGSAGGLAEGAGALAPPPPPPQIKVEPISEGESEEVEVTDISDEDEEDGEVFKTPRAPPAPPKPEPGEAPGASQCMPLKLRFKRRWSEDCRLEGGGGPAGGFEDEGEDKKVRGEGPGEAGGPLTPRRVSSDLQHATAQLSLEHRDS
inactive: [1] -0.551 | Nexturastat A 0.033 | givinostat -0.133 | epoxomicin 0.068 | [8] 0.033 | [9] -0.052 | [12] 0.319

EDRF1 (UniProt Q3B7T1)
inactive: [1] -0.022 | [2] 0.21 | Nexturastat A -0.042 | [6] 0.019 | givinostat 0.114 | barasertib -0.036 | [7] 0.046 | epoxomicin 0.009 | [8] -0.089 | [9] -0.046 | rosiglitazone 0.004 | [11] 0.006 | [12] -0.014

EEF1D isoform 3 (UniProt P29692)
Sequence of UniProt P29692 (P29692 whole entry, looked up): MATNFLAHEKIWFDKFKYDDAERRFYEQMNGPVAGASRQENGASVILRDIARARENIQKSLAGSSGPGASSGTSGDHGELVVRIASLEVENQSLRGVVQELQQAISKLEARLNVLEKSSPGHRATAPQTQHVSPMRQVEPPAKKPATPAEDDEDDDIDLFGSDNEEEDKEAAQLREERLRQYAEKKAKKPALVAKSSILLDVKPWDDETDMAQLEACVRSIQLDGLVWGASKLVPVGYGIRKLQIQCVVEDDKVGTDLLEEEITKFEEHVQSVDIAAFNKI
inactive: [6] -0.674 | givinostat -0.236 | [8] -0.067

ELOVL7 (UniProt A1L3X0)
Sequence of UniProt A1L3X0 (A1L3X0 whole entry, looked up): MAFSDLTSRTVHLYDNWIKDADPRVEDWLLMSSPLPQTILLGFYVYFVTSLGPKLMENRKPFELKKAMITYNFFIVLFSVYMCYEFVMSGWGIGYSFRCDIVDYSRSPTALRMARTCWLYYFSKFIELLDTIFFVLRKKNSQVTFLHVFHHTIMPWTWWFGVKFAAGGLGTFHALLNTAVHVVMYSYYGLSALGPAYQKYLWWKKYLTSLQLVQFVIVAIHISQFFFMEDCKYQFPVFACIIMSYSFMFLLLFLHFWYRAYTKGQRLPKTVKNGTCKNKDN
inactive: Nexturastat A 0.016 | givinostat 0.034 | epoxomicin 0.007 | [8] -0.016 | [11] 0.047

CTNNBL1 (UniProt Q8WYA6)
inactive: [3] 0.185 | vemurafenib -0.02 | [5] -0.166 | barasertib 0.012 | [7] -0.362 | [10] 0.012 | rosiglitazone 0.072
active: volasertib -1.24

DDX46, A0A0C4DG89
inactive: Nexturastat A 0.058 | [6] 0.149 | [13] -0.074 | epoxomicin 0.155

EZH2 isoform 2 (UniProt Q15910)
active: [6] 0.949
inactive: [1] 0.063 | [3] 0.127 | [4] 0.149 | Nexturastat A -0.173 | vemurafenib 0.377 | [5] 0 | givinostat 0.097 | barasertib 0.045 | volasertib -0.259 | epoxomicin 0.131 | [8] -0.173 | [10] 0.022 | rosiglitazone 0.243 | [11] 0.155
